According to PubChem BioAssay AID488922 (Johns Hopkins Ion Channel Center, 2010):
The whole screen tested about 310,000 compounds, of which about 3,800 (1.2%) were called active.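 Rule for the calls: active = ratio B-score over 3 SD below the library mean, with starting fluorescence within 5 SD of its mean; inactive = the rest, inconclusive results apart.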 The list comes from a sample in which actives are over-represented; it also holds similar structures and randomly drawn compounds.

The compounds below were run against Potassium channel subfamily K member 9 (Homo sapiens) (UniProt Q9NPC2) (assay: KCNK9 potassium channel inhibitors, primary screen, HEK293 cells, thallium flux (AID 488922;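 for B-score: negative B-score means less thallium flux so channel inhibition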)). Conditions: HEK293 KCNK9, FluxOR thallium flux fluorescence, at 10 µM; hits give low values.
Potassium channel subfamily K member 9 (Homo sapiens), sequence (Q9NPC2 whole entry, looked up): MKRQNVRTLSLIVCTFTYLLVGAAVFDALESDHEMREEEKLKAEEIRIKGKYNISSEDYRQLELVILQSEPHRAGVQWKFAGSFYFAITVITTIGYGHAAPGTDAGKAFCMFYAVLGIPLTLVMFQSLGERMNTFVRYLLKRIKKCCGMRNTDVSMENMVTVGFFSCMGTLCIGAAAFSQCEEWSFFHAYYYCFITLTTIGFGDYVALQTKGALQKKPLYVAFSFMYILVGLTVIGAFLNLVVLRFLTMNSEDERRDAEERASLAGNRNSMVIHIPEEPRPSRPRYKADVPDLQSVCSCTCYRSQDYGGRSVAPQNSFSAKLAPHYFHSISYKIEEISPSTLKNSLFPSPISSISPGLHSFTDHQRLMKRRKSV

Row | Compound | B-score
1 | CN(C)c1ccc(C(CNC(=O)c2ccc(F)cc2)c2c[nH]c3ccccc23)cc1 (centres undefined) | -13 (active)
2 | CN(Cc1ccccc1)C(=O)COC(=O)c1ccccc1Nc1ccccc1 | inactive
3 | c1ccc(CCn2nnnc2CN2CCN(C3CCCC3)CC2)cc1 | inactive
4 | COc1ccc(OC)c(C(c2nnnn2C(C)(C)C)N2CCc3ccccc3C2)c1 (centres undefined) | inactive
5 | Cc1c(C(=O)NCCCc2ccccc2)cccc1[N+](=O)[O-] | inactive
6 | O=C(COc1ccc2c3c(c(=O)oc2c1)CCCC3)NCC(O)c1ccccc1 (centres undefined) | inactive
7 | CNS(=O)(=O)c1cccc(C(=O)NCC2CCCCC2)c1 | inactive
8 | C=CCc1cc(S(=O)(=O)c2ccc(O)c(CC=C)c2)ccc1O | -11.9 (active)
9 | COc1cc(/C=C/C(=O)O)cc(S(=O)(=O)Nc2ccccc2C(=O)NCCc2ccccc2)c1OC | inactive
10 | O=C(CCNC(=O)c1ccc(Br)cc1)Nc1cccc(S(=O)(=O)N2CCCCC2)c1 | inactive
11 | COc1ccc(C(C)C)cc1S(=O)(=O)Nc1ncn[nH]1 | inactive
12 | COc1ccc(C2CC(c3cccs3)=NN2C(=O)CCC(=O)O)cc1OC (centres undefined) | inactive
13 | C=C(C)CSc1nc(N)c2c3c(sc2n1)CCC3 | inactive
14 | Cc1cc(=O)[nH]c(N/N=C/c2ccc3c(c2)OCCO3)n1 | inactive
15 | CCCn1c(SCC(=O)Nc2ccc(C)c(S(=O)(=O)N3CCOCC3)c2)n[nH]c1=O | inactive
16 | COc1ccc2c(CC(=O)N3CCc4cc(OC)c(OC)cc4C3)coc2c1 | inactive
17 | O=C(/C=C/c1ccccc1)Oc1coc(CSc2ncccn2)cc1=O | inactive
18 | O=C(CSc1ncn[nH]1)Nc1nc(-c2cccc([N+](=O)[O-])c2)cs1 | inactive
19 | COc1cc2c(C(=O)N(C)c3cc(Cl)ccc3OC)cn(C)c(=O)c2cc1OC | inactive
20 | CCc1ccc(N(CC)c2ncnc3nc[nH]c23)cc1 | inactive
21 | CCC(c1nnnn1Cc1ccco1)N(CCc1ccccc1)Cc1cc2ccc(OC)cc2[nH]c1=O (centres undefined) | inactive
22 | CCOc1ccccc1NC(=S)N1CCN(c2cccc(C)c2C)CC1 | -6.79 (active)
23 | O=C(O)CCS(=O)(=O)c1ccc(-c2ccccc2)cc1 | inactive
24 | O=C(Nc1ccc(Br)cc1)c1cccc(NC(=O)C2C3CC4OC(=O)C2C4C3)c1 (centres undefined) | inactive
25 | C(=N\Nc1ccc2ccccc2n1)/c1ccc2c(c1)OCO2 | -6.68 (active)
26 | Cc1ccc(SCC2=NNC(=O)C2)cc1 | inactive
27 | COc1ccc(/C(N)=N/OC(=O)Cc2ccccc2)cc1 | inactive

Row | Compound | B-score
28 | Fc1cccc(Cl)c1CSc1ccc(-c2ccco2)nn1 | -14.1 (active)
29 | CCOC(=O)c1ccc(S(=O)(=O)N(CCO)Cc2cc3cc(OC)c(OC)cc3[nH]c2=O)cc1 | inactive
30 | CCC/C=C(\CCC)C(NC(=O)Cc1ccccc1)c1ccc(C(=O)OC)cc1 (centres undefined) | -13.9 (active)
31 | CCCCC(=O)NNC(=S)NC(=O)C(c1ccccc1)c1ccccc1 | inactive
32 | CCCCc1cc(=O)oc2c(C)c(OCC(=O)N3CCC(C(N)=O)CC3)ccc12 | inactive
33 | COc1ccc(C(=O)Nc2ccccc2C(=O)NCc2ccco2)cc1 | inactive
34 | CC1=NN(c2cccc(Cl)c2)C(=O)C12CC(C)=C(C)CS2 (centres undefined) | -11.1 (active)
35 | O=C(NCCCO)/C(=C\C=C\c1ccccc1)NC(=O)c1ccccc1Cl | inactive
36 | O=C(C1CCN(C2CCN(Cc3ccc4cc(F)ccc4n3)CC2)CC1)N1CCCC1 | inactive
37 | CC(C)CC(CO)N1CCN(C(=O)c2ccc(Cl)cc2Cl)CCC1=O (centres undefined) | inactive
38 | CN(CCC(=O)Nc1cc(S(=O)(=O)N(C)C)ccc1Cl)CC(=O)Nc1ccc(F)cc1 | -12.2 (active)
39 | COc1ccc(-c2csc(-c3cccs3)n2)cc1OC | inactive
40 | O=C(COc1ccc([N+](=O)[O-])cc1Cl)Nn1cnnc1 | inactive
41 | COc1ccc(C(=O)/C=C/c2cccnc2)c(OC)c1 | inactive
42 | COc1ccc(CNC(=O)C2CCCC2)cc1 | inactive
43 | COc1cc(NC(=S)NCCSc2ccc(C)cc2)cc(OC)c1 | -9.28 (active)
44 | N/C(=N\S(=O)(=O)c1ccc(Cl)cc1)N1CCOCC1 | inactive
45 | CCOC(=O)N1CCN(C(=O)c2ccc3c(c2)N(Cc2ccc(C)cc2)CCS3)CC1 | inactive
46 | Cc1ccc(CCN2CC(C(=O)NCCc3ccccc3)CC2=O)cc1 (centres undefined) | inactive
47 | O=C(CNC1CCCCC1)NCC1(c2ccccc2)CCCC1 | -7.46 (active)
48 | O=C(c1ccc(CSc2ccccc2)cc1)N1CCCCCC1 | inactive
49 | O=C(COc1ccc(F)cc1)N(CC1=CCS(=O)(=O)C1)c1ccccc1 | inactive
50 | CC1CCN(S(=O)(=O)c2nnc(NC(=O)COc3ccccc3F)s2)CC1 | inactive
51 | CCCC1NC(=S)NC(C)=C1C(C)=O (centres undefined) | inactive
52 | COc1ccccc1-c1nnc(-c2ccc(F)cc2)o1 | inactive
53 | COc1ccc(C2(CNC(=O)C(c3ccccc3)c3ccccc3)CCOCC2)cc1OC | inactive
54 | O=C(NCC(=O)N1CCCC(C(F)(F)F)C1)c1ccccc1F (centres undefined) | inactive
